Reference: PubChem BioAssay AID1259343 (VanderVen Lab, College of Veterinary Medicine, Cornell …, 2017)
Among all 6,200 compounds or so, about 2,900 (47%) were called active. So high a share suggests a set chosen from earlier hits. The list shows a part of the results. Unmarked numbers belong to inactive results. Rule as the data show it: active = inhibition above about 50%; inactive = the rest.

Assay: Mycobacterium tuberculosis growth inhibition, primary screen (AID 1259343)
Settings: inhibition: at 10 µM, hits give high values; outcome: 10 uM

Row | Compound | inhibition
1 | CC(C)(C)C(=O)Nc1nnc(-c2ccc3c(c2)CCCC3)o1 | 92.3% (active)
2 | O=C(Nc1cccc(OCc2ccccn2)c1)C1CC1 | 18.7%
3 | O=C(COn1nnc2ccc(C(F)(F)F)cc21)NC12CC3CC(CC(C3)C1)C2 | 21.7%
4 | COc1ccc(-n2ccnc(SCc3ccc(F)cc3)c2=O)cc1 | 76.6% (active)
5 | COc1cc(Cc2cnc(N)nc2N)cc(OC)c1OC | 98.3% (active)
6 | CC(C)NC(=S)NN=Cc1c(F)c(F)c(F)c(F)c1F | 82.9% (active)
7 | Cc1oc(-c2ccc(-c3ccccc3)cc2)nc1CN(Cc1ccccn1)CC1CCCO1 (stereo unspecified) | -19.8%
8 | CN(C)CC/C=C1\c2ccccc2Sc2ccc(Cl)cc21 | 90.1% (active)
9 | Cc1ccc(OCC2CCCN(Cc3ccc(C#CCO)s3)C2)cc1 (stereo unspecified) | 82.9% (active)
10 | CCC(=O)C1=C(c2ccc(Br)cc2)N(C(=O)CC)n2cnnc2S1 | 8.79%
11 | CC1SC(=S)NN1c1ccccc1 (stereo unspecified) | 92.6% (active)
12 | CC(=O)N1N=C(c2ccco2)OC1C(=O)N[C@@H]1C[C@@H]2C[C@H](C1C)C2(C)C (stereo partly specified) | 8.4%
13 | Cc1cc(F)ccc1S(=O)(=O)Nc1cc(-c2ccccc2)on1 | 69.6% (active)
14 | COc1ccc(F)c(CN2CCCC(CO)(Cc3cccc(Cl)c3)C2)c1 (stereo unspecified) | 31%
15 | Cc1ccc(N(CC(=O)O)S(C)(=O)=O)cc1C | 92.8% (active)
16 | CCNC(=O)NC(=O)CSc1nnc(Nc2ccc(C(C)C)cc2)s1 | 85% (active)
17 | Clc1ccc(CNc2c3c(nc4nncn24)CCC3)cc1 | 54.3% (active)
18 | N#CC(c1ccc(Cl)cc1Cl)c1cnnc2ccccc12 (stereo unspecified) | -8.73%
19 | CN(Cc1cccc(C(=O)Nc2cn(C)nn2)c1)CC1Cc2ccccc2O1 (stereo unspecified) | 86.5% (active)
20 | Cc1ccn(CC(=O)N2CCC(C(=O)Nc3ccc(Oc4ccccc4F)cc3)CC2)n1 | 19.3%
21 | COc1ccc2cc(CN(C)c3ccc(C#N)cn3)ccc2c1 | 19.4%
22 | Cc1c(C(=O)NCc2ccc(Cl)c(Cl)c2)sc(=O)n1CCc1ccccc1 | 35.6%
23 | Nc1nnc(SCC(=O)c2ccc(OCc3ccccc3)cc2)s1 | 86.1% (active)
24 | Cc1nc(N)sc1N=Nc1cc(C(F)(F)F)ccc1Cl | 18.3%
25 | S=C(NCC1COc2ccccc2O1)NC1CC2CCC1C2 (stereo unspecified) | -18.9%
26 | Cc1ccc(-n2cc(O)nn2)cc1 | 94% (active)

Row | Compound | inhibition
27 | C=CC[P+](N(CCC)CCC)(N(CCC)CCC)N(CCC)CCC | 80% (active)
28 | Brc1ccc(Sc2ncnc3sccc23)cc1 | 19.4%
29 | Cc1sc(-c2cccc(O)c2)nc1-c1ccccc1 | 23.1%
30 | Cc1cccc(C)c1NC(=O)CN(C)c1cnn(Cc2ccccc2)c(=O)c1Cl | 32.3%
31 | N#CC(=CC=Cc1ccc([N+](=O)[O-])o1)c1nc2ccccc2[nH]1 | 101% (active)
32 | C(=C\c1ccccc1)/CNc1ccc2c(c1)OCCO2 | -42.5%
33 | CC(=O)c1ccc(OCC(=O)NC(C)c2ccc(CC(C)C)cc2)cc1 (stereo unspecified) | 46.8%
34 | COc1cccc(COc2coc(CN3CCCN(S(=O)(=O)c4ccc(OC(F)(F)F)cc4)CC3)cc2=O)c1 | 10.6%
35 | Cc1ccc(-c2nsc(C(=O)N3CCCC(C)C3)c2N)cc1 (stereo unspecified) | 47.8%
36 | c1ccc(COC2CCCN(Cc3nc(CC4CC4)no3)C2)cc1 (stereo unspecified) | 58.5% (active)
37 | C=CCN=c1scc(-c2ccc(C)cc2)n1N=Cc1ccc(F)cc1 | -4.92%
38 | CC1=C(C(=O)OCCOc2ccccc2)C(c2ccccc2[N+](=O)[O-])NC(=O)N1C (stereo unspecified) | -7.53%
39 | CC(C)(C)c1ccc(CC2CCN(C(=O)CCCl)CC2)cc1 | 82% (active)
40 | N#Cc1cnc(NCc2ccc(N3CCOCC3)c(F)c2)c(Cl)c1 | 5.19%
41 | Clc1ccc(C2CN(Cc3cc(-c4ccccn4)no3)CCO2)cc1Cl (stereo unspecified) | 21%
42 | CCc1ccc(-c2noc(CSc3nnc(-c4ccc5c(c4)OCO5)o3)n2)cc1 | -23.7%
43 | COc1ccc(C2CCCN2C2=NCc3cnn(C(C)(C)C)c3N2)cc1 (stereo unspecified) | 10%
44 | O=C(O)c1sc2cc(Cl)ccc2c1Cl | 87.1% (active)
45 | CC(C)Oc1ncc(C(=O)N2CCc3ccc(O)cc3C2)cc1Cl | 33.5%
46 | CCCNc1nc(SC)nc2c1cnn2CCNC(=O)c1c(F)cccc1Cl | 60.4% (active)
47 | Cc1cccc(CN(CCN2CCOCC2)Cc2ccc(C(O)(c3cccc(F)c3)c3cccc(F)c3)o2)c1 | 17.9%
48 | CN(Cc1cccc(Cl)c1)C(=O)NCc1cc(F)cc(F)c1 | 72.5% (active)
49 | c1csc(Cn2nnnc2Sc2ncnc3sccc23)c1 | -23.8%
50 | CC(C)Oc1cccc(CN2CCN(c3ccnc(N(C)C)n3)CC2)c1 | 91% (active)
51 | O=C(NCC1COc2ccccc2O1)c1ccc2c(c1)CCC2 (stereo unspecified) | 66.8% (active)
